Some test systems named below: CAMK4; CAMKK1; CAMKK2; CASK; CDC2L2; CDK2; CDK3.
Settings in all cases: concentration: 1 μM, replicates: in singlicate; n = 1
Another assay concerns T1, CDC2L1.
T1 construct: gene CDK11B

For the next assay, the system named is T2, CDC2L5.
T2 construct: gene CDK13

Another assay has as its system T3, CDK11.
T3 construct: gene CDK19

Structures are written as SMILES.
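Note: KINOMEscan kinase panel screen.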

As to `CNC(=O)c1ccc(C)c(-n2c(C)cc(OCc3ccc(F)cc3F)c(Br)c2=O)c1`, the “%Inh” value in the assay with CAMK4 is on record as 0%; with CAMKK1, 0%; in the assay with CAMKK2, 1%; in the assay on CASK it was 0%; in the assay on CDC2L1, 0%; in the assay on CDC2L2 it was 0%. Moreover, the “%Inh” value was determined as 0% in the assay with CDC2L5, 57% in the assay with CDK11, 0% with CDK2 and 15% with CDK3.

Turning to `CN1c2ccc(-c3ccc(C(N)=O)cc3)cc2-c2[nH]ncc2S1(=O)=O`, the “%Inh” value with CAMK4 worked out at 16%; in the assay on CAMKK1, 100%; in the assay on CAMKK2, 21%; with CASK, 1%; with CDC2L1, 0%; in the assay on CDC2L2 it was 0%. For the same compound, the “%Inh” value amounted to 2% with CDC2L5, 0% with CDK11, 0% with CDK2 and 0% with CDK3.

Consider `COc1nccc(-c2c(-c3ccc(F)cc3)ncn2CCCN2CCOCC2)n1` [SB-282852], for which the “%Inh” value came to 17% with CAMK4; 10% in the assay with CAMKK1; 3% in the assay with CAMKK2; 8% with CASK; 0% with CDC2L1; 0% with CDC2L2. Further, the “%Inh” value with CDC2L5 is 28%; in the assay with CDK11, 3%; in the assay with CDK2 it was 0%; in the assay on CDK3, 6%.

Regarding `Cn1cncc1C(=O)NC1CCN(c2ccnc(Nc3ccc(F)cc3)n2)C1` (centres unmarked) [GSK1379717], the “%Inh” value in the assay on CAMK4 is given as 0%; in the assay with CAMKK1 it was 30%; with CAMKK2, 32%; with CASK, 14%; with CDC2L1, 0%; in the assay on CDC2L2 it was 6%. Also, the “%Inh” value in the assay with CDC2L5 worked out at 0%; in the assay with CDK11 it was 3%; in the assay on CDK2, 0%; in the assay on CDK3 it was 0%.

Regarding `CC(C)c1cc(-c2ccc3c(N)n[nH]c3c2)nc(N)n1` [GSK2250882], the “%Inh” value was 0% in the assay on CAMK4; 0% in the assay on CAMKK1; 18% in the assay with CAMKK2; 21% with CASK; 0% with CDC2L1; 5% with CDC2L2. The “%Inh” value is on record as 0% in the assay on CDC2L5, 0% with CDK11, 0% with CDK2 and 5% with CDK3.

On to `Cc1ccc(NC(=O)c2ccc(Cl)cc2)cc1-c1ccc(C(=O)Nc2ccncc2)cc1` [GSK1398467], for which the “%Inh” value amounted to 0% with CAMK4; 0% with CAMKK1; 5% in the assay with CAMKK2; 16% with CASK; 0% in the assay on CDC2L1; 24% in the assay on CDC2L2. For the same compound, the “%Inh” value in the assay with CDC2L5 was determined as 0%; in the assay on CDK11 it was 2%; in the assay with CDK2, 0%; in the assay on CDK3, 6%.

Consider `O=C1NC(=O)C(c2ccc(Cl)cc2)=C1Nc1cccc(Cl)c1` [SB-317651], for which the “%Inh” value amounted to 29% in the assay on CAMK4; 7% with CAMKK1; 5% in the assay on CAMKK2; 27% in the assay on CASK; 0% in the assay on CDC2L1; 4% with CDC2L2. Further, the “%Inh” value in the assay with CDC2L5 was found to be 0%; in the assay on CDK11, 6%; with CDK2 it was 0%; with CDK3, 8%.

For `O=c1cc(N2CCOCC2)nc2n(Cc3ccccc3F)ccn12` [GSK2297428], the “%Inh” value in the assay on CAMK4 amounted to 0%; in the assay on CAMKK1, 5%; in the assay on CAMKK2, 3%; in the assay on CASK, 79%; in the assay on CDC2L1 it was 0%; in the assay with CDC2L2, 12%. Further, the “%Inh” value in the assay with CDC2L5, with CDK11, with CDK2 and in the assay on CDK3 was 0% throughout.

Turning to `COc1ccc(Nc2nccc(-c3ccc(NC(=O)c4cc5cc(F)ccc5[nH]4)cc3)n2)cc1` [GSK1229496], the “%Inh” value in the assay on CAMK4 is 0%; in the assay with CAMKK1 it was 0%; in the assay with CAMKK2, 17%; in the assay with CASK it was 0%; with CDC2L1, 0%; with CDC2L2, 14%. The “%Inh” value with CDC2L5 was determined as 0%; in the assay on CDK11 it was 22%; in the assay on CDK2, 0%; with CDK3, 0%.

In the case of `Cc1ccc(NC(=O)Nc2ccc(Cl)c(C(F)(F)F)c2)cc1-c1ccc(C(=O)Nc2ccncc2)cc1` [GSK1398470], the “%Inh” value with CAMK4 came out at 0%; in the assay on CAMKK1, 0%; in the assay with CAMKK2 it was 0%; in the assay on CASK, 0%; with CDC2L1, 0%; in the assay on CDC2L2 it was 20%. Moreover, the “%Inh” value in the assay with CDC2L5 is reported as 0%; with CDK11, 11%; in the assay on CDK2, 0%; in the assay with CDK3, 0%.

As for `COc1ccc(CSc2nnc(-c3ccc4nccn4c3)o2)cc1C(F)(F)F`, the “%Inh” value stood at 0% with CAMK4; 0% in the assay with CAMKK1; 0% in the assay on CAMKK2; 15% with CASK; 4% in the assay on CDC2L1; 5% in the assay on CDC2L2. The “%Inh” value in the assay with CDC2L5 stood at 50%; in the assay on CDK11, 40%; in the assay with CDK2, 0%; in the assay with CDK3, 4%.

For the compound `c1ccc(-c2ccnc3[nH]ccc23)cc1` [SB-693578], the “%Inh” value in the assay with CAMK4 worked out at 0%; in the assay on CAMKK1, 10%; in the assay with CAMKK2, 11%; in the assay with CASK, 26%; in the assay on CDC2L1, 0%; in the assay on CDC2L2, 6%. Also, the “%Inh” value is reported as 0% in the assay on CDC2L5, 20% in the assay with CDK11, 0% in the assay with CDK2 and 2% in the assay on CDK3.

In the case of `CCn1c(-c2c(N)noc2C)nc2cnccc21` [SB-737856], the “%Inh” value was 0% in the assay on CAMK4; 13% in the assay with CAMKK1; 0% with CAMKK2; 0% with CASK; 0% in the assay on CDC2L1; 8% in the assay on CDC2L2. Further, the “%Inh” value is listed as 98.8% with CDC2L5, 7% with CDK11, 0% with CDK2 and 0% in the assay with CDK3.

For `CNCc1ccc2nc(NC(=O)c3ccc(C(C)(C)C)cc3)cn2c1`, the “%Inh” value in the assay with CAMK4 is 6%; with CAMKK1, 0%; with CAMKK2, 12%; with CASK, 18%; in the assay with CDC2L1, 16%; in the assay on CDC2L2, 4%. Further, the “%Inh” value is 33% in the assay with CDC2L5, 4% in the assay with CDK11, 0% with CDK2 and 7% in the assay on CDK3.

`CSc1ccc(-c2nc3n(c2-c2ccncc2)CCC3)cc1` [SKF-105561]: the “%Inh” value is recorded as 30% in the assay with CAMK4; 0% with CAMKK1; 0% with CAMKK2; 3% with CASK; 15% in the assay on CDC2L1; 24% in the assay with CDC2L2. Besides, the “%Inh” value with CDC2L5 came to 30%; in the assay on CDK11, 0%; in the assay on CDK2, 0%; in the assay with CDK3, 0%.

As to `CC(=O)c1cccc(NC(=O)NC2CCN(c3ccnc(Nc4ccc(F)cc4)n3)C2)c1` (centres unmarked) [GSK1379710], the “%Inh” value is reported as 0% with CAMK4; 26% in the assay on CAMKK1; 24% with CAMKK2; 6% in the assay with CASK; 0% with CDC2L1; 17% in the assay on CDC2L2. For the same compound, the “%Inh” value with CDC2L5 is recorded as 0%; with CDK11, 80%; with CDK2 it was 8%; in the assay with CDK3 it was 6%.

As for `COc1cccc(NC(=O)Nc2ccc(C)c(-c3ccc(C(=O)Nc4ccncc4)cc3)c2)c1` [GSK1398474], the “%Inh” value in the assay with CAMK4 amounted to 10%; in the assay with CAMKK1, 0%; with CAMKK2 it was 19%; in the assay with CASK it was 0%; in the assay on CDC2L1, 0%; in the assay with CDC2L2, 15%. Moreover, the “%Inh” value worked out at 0% in the assay with CDC2L5, 0% with CDK11, 24% in the assay with CDK2 and 0% in the assay with CDK3.

Values taken from article PMC5540273 (PLoS ONE, 2017).
